# Laboratory results reported in PubChem BioAssay (NCATS).
# Values joined by “and” are separate entries in the source; they are usually repeats but may differ in a detail not shown here. Identical values can stand only once. Inconclusive results are not listed. Entries that show only a call come without a potency. Some compounds were tested as several samples or in several runs, with calls that do not always agree. Active and inactive are the calls of the source. Unless noted, calls follow the shape of the dose curve; as a rule, active = well fitted curve in the direction sought with a large enough effect; inconclusive = small, poorly fitted or top-dose-only effect, or another doubt; inactive = no such curve, though single readings can be large; an effect the other way counts as inactive or inconclusive.
# Key:
# [1] = biological target: Cytochrome P450 2D6 (Homo sapiens) (UniProt P10635); test: Cytochrome P450 family 2 subfamily D member 6 (CYP2D6) small molecule antagonists: luciferase biochemical (cell-free) qHTS assay (AID 1645840; active = well fitted curve in the direction sought with a large enough effect in the repeat runs; an effect the other way counts as inactive or inconclusive; also: nearly all actives have a fitted effect of over 55% in size; also: potency is read from the fitted curve at half-maximal effect)
# Outline: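 P450-Glo luminescent screen: recombinant CYP2D6 enzyme–proluciferin substrate mix preincubated with compound 10 min at room temperature, then NADPH regeneration added for 1 h at room temperature. Detection reagent added for 20 min; luciferin light read as relative luminescence units.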
# [2] = biological target: Cytochrome P450 2C9 (Homo sapiens) (UniProt P11712); test: Cytochrome P450 family 2 subfamily C member 9 (CYP2C9) small molecule antagonists: luciferase biochemical (cell-free) qHTS assay (AID 1645842; active = well fitted curve in the direction sought with a large enough effect in the repeat runs; an effect the other way counts as inactive or inconclusive; also: nearly all actives have a fitted effect of over 55% in size)
# Outline: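 Luminescence, after 20 min with luciferin detection reagent, reflected CYP2C9 turnover during a 1 h NADPH-driven reaction at 37C. Enzyme-substrate mix contained 0.4% bovine serum albumin and was preincubated with compound 10 min at room temperature.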
# [3] = Primary qHTS for inhibitors of nuclear receptor binding SET domain protein 2 (NSD2) in an isogenic RCH-ACV NSD2 p.E1099K mutant (9B) (AID 1645876); also: nearly all actives have a fitted effect of over 70% in size; also: potency is read from the fitted curve at half-maximal effect
# [4] = Primary qHTS for inhibitors of nuclear receptor binding SET domain protein 2 (NSD2) in an RCH-ACV wild type WT cells (2C) (AID 1645877); also: nearly all actives have a fitted effect of over 70% in size; also: potency is read from the fitted curve at half-maximal effect
# [5] = NCATS anti-infectives library activity on HEK293 viability as a counter-qHTS vs the C. elegans viability qHTS (AID 1745854)
# Outline: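 HEK293 cells, 1500 per well, exposed 24 hr at 37C in 5% CO2 to compounds in a 1:5 titration, up to 41.7 uM final. Viability read as CellTiter-Glo luminescence after 10 min at room temperature.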
# [6] = biological target: Papain (Carica papaya) (UniProt P00784); test: Primary qHTS assay for inhibitors of the protease papain (AID 1645873);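 also: papain turnover of Z-FR-AMC read as the AMC fluorescence gain over 10 min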; also: potency is read from the fitted curve at half-maximal effect
# [7] = biological target: N-terminal Xaa-Pro-Lys N-methyltransferase 1 (Homo sapiens) (UniProt Q9BV86); test: Confirmatory qHTS for Inhibitors of N-terminal methyltransferase 1 (NTMT1): MTaseGlo Assay (AID 1645874); also: potency is read from the fitted curve at half-maximal effect; nearly all actives have a fitted effect of over 65% in size
# Outline: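 NTMT1 (125 nM) preincubated 15 min with compound and 100 uM SAM, then 1 uM SPKRIA peptide added for 30 min at room temperature. SAH detected by MTase-Glo luminescence; normalized to no-enzyme and DMSO controls, fitted to 4-parameter Hill.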
# [8] = biological target: Catechol O-methyltransferase (Homo sapiens) (UniProt P21964); test: Confirmatory Screen for Target Class Profiling of Small Molecule Inhibitors of Methyltransferases (AID 1745852; calls by dose curve; also: potency is read from the fitted curve at half-maximal effect); conditions: MTase-Glo luminescence, SAH detection, recombinant enzyme; measured here: COMT max response; stronger effect = lower value
# [9] = biological target: Guanidinoacetate N-methyltransferase (Homo sapiens) (UniProt Q14353); test: as above; conditions: MTase-Glo luminescence, SAH detection, recombinant enzyme; activity change, negative = inhibition: at 57.3 µM (top of the series)
# [10] = biological target: Nicotinamide N-methyltransferase (Homo sapiens) (UniProt P40261); test: as above; conditions: MTase-Glo luminescence, SAH detection, recombinant enzyme; measured here: NNMT max response; stronger effect = lower value
# [11] = biological target: Phenylethanolamine N-methyltransferase (Homo sapiens) (UniProt P11086); test: as above; conditions: MTase-Glo luminescence, SAH detection, recombinant enzyme; measured here: PNMT max response; stronger effect = lower value
# [12] = NCATS anti-infectives library activity on the primary C. elegans qHTS viability assay (AID 1745855; calls by dose curve); conditions: C. elegans worm area imaging, day 7; at 41.8 µM (top of the series)
# Outline: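 Viability is taken from GFP fluorescence of PE254-GFP-FLuc C. elegans imaged by laser cytometry over 7 days. Ten L1 worms per well grow at 21 °C on TOP10 E. coli capsules with titrated compound; levamisole marks toxicity.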
# [13] = Viability counterscreen for antagonist of constitutive androstane receptor (CAR) against the NCATS DSHEA and TCM libraries (AID 1794837);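 also: compound exposure lasted 24 h before viability reading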
# Outline: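 Cell viability, CellTiter-Fluor, Ex/Em 405/540 nm, 1 h at 37C. HepG2-CYP2B6-hCAR, 2,500 cells/well; cpds + CITCO 48 uM final (antagonist mode), 24 h, 37C/5% CO2.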
# [14] = Viability counterscreen for agonist of constitutive androstane receptor (CAR) against the NCATS DSHEA and TCM libraries (AID 1794838)
# Outline: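 Viability by CellTiter-Fluor fluorescence, 405/540 nm, after 1 h at 37C. HepG2-CYP2B6-hCAR cells were exposed 24 h to test substances in presence of 0.75 uM PK11195 (final).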
# [15] = biological target: Nuclear receptor subfamily 1 group I member 3 (Homo sapiens) (UniProt Q14994); test: Primary qHTS for agonist of constitutive androstane receptor (CAR) against the NCATS DSHEA and TCM libraries (AID 1794839);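 also: HepG2 cells expressing human CAR with a CYP2B6 reporter plus PK11195 antagonist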
# Outline: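 Luminescence from ONE-Glo luciferase was the agonist read-out in HepG2-CYP2B6-hCAR cells exposed 24 h to test substances. Wells also held the CAR antagonist PK11195 at 0.75 µM final. Viability was by CellTiter-Fluor fluorescence.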
# Chain of Cytochrome P450 2D6 (Homo sapiens) (P10635 whole entry, looked up): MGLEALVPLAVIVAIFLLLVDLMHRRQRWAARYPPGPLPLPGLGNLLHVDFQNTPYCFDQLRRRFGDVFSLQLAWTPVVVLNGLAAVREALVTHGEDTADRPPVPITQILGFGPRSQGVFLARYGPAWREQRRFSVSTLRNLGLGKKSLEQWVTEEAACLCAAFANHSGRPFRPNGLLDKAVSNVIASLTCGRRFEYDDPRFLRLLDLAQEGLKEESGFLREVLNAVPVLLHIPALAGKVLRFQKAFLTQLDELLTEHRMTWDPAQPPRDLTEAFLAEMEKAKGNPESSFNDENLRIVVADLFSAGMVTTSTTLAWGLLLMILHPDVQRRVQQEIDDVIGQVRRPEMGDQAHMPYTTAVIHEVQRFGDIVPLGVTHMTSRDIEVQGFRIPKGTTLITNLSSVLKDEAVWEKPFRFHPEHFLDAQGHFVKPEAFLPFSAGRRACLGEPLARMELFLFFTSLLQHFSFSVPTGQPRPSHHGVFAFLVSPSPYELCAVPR
# Chain of Cytochrome P450 2C9 (Homo sapiens) (P11712 whole entry, looked up): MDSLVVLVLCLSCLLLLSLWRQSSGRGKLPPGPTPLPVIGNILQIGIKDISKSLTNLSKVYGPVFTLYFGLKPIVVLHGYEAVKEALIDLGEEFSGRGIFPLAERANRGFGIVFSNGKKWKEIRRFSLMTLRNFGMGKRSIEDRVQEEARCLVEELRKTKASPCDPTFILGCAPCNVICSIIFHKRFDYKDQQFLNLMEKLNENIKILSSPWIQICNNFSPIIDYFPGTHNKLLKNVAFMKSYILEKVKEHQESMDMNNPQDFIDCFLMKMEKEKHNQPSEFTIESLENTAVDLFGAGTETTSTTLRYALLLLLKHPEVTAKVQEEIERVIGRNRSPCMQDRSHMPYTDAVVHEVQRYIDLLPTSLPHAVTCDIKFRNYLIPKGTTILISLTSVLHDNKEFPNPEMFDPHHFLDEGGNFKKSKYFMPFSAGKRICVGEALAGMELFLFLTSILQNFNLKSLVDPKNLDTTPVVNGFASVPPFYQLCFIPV
# Chain of Papain (Carica papaya) (P00784 whole entry, looked up): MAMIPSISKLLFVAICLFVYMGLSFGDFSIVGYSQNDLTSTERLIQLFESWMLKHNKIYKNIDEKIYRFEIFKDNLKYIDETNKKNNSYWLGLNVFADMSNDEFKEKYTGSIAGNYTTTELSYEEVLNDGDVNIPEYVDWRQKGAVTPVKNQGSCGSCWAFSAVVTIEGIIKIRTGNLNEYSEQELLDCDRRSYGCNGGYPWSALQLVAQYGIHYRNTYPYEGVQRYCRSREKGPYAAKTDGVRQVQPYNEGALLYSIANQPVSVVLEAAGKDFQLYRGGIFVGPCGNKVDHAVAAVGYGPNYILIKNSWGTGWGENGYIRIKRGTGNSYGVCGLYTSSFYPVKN
# Chain of Phenylethanolamine N-methyltransferase (Homo sapiens) (P11086 whole entry, looked up): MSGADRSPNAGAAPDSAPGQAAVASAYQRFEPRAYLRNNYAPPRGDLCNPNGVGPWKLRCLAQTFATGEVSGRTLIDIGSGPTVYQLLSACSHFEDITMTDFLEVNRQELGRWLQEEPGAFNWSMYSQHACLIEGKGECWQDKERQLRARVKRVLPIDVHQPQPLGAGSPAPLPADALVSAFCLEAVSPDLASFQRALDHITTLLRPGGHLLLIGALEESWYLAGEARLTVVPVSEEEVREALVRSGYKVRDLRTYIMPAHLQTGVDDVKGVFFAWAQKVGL
# Chain of Catechol O-methyltransferase (Homo sapiens) (P21964 whole entry, looked up): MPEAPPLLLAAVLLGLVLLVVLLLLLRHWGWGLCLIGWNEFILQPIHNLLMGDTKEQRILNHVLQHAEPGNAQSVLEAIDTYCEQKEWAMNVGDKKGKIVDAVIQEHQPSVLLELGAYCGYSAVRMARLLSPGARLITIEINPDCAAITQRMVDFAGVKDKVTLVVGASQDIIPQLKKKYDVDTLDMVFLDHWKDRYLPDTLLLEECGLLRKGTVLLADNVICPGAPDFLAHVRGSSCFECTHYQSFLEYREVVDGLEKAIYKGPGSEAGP
# Chain of Nicotinamide N-methyltransferase (Homo sapiens) (P40261 whole entry, looked up): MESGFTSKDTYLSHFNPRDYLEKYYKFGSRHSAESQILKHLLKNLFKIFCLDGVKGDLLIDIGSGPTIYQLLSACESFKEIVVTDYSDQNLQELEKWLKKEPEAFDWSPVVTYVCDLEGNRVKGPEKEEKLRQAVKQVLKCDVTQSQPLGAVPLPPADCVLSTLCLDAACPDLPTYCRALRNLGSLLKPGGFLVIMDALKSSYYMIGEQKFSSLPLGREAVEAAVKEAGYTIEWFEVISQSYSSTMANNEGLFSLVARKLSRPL
# Chain of Nuclear receptor subfamily 1 group I member 3 (Homo sapiens) (Q14994 whole entry, looked up): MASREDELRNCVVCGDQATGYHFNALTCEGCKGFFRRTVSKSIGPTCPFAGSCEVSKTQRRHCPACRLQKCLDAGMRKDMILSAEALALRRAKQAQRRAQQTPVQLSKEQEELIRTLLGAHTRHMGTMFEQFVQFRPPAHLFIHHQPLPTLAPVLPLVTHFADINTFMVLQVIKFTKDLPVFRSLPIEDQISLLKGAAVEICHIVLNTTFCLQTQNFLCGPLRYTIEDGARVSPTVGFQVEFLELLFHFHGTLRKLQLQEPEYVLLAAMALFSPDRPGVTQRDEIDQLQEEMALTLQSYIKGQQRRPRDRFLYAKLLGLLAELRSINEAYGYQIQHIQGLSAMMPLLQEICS
# Chain of N-terminal Xaa-Pro-Lys N-methyltransferase 1 (Homo sapiens) (Q9BV86 whole entry, looked up): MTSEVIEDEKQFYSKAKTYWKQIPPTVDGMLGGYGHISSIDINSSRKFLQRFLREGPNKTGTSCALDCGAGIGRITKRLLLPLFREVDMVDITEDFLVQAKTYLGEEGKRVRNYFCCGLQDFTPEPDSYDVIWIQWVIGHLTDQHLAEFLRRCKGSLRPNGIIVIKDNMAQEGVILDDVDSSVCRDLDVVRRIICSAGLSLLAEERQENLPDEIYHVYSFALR
smiles,measurement,setting,value
COc1nc(N)nc2c1ncn2[C@@H]1O[C@H](CO)[C@@H](O)[C@@H]1O,Potency,[1],inactive
same,Potency,[2],inactive
same,Potency,[3],5.31 µM (active)
same,Potency,[4],6.68 µM (active)
CC(N)C12CC3CC(CC(C3)C1)C2 (stereo not drawn),Potency,[1],inactive
same,Potency,[2],inactive
same,Potency,[3],inactive
same,Potency,[4],inactive
same,Potency,[5],inactive
COC(=O)Nc1nc2ccc(S(=O)c3ccccc3)cc2[nH]1 (stereo not drawn),Potency,[1],12.3 µM (active)
same,Potency,[2],inactive
same,Potency,[3],10.5 µM (active) and 596 nM (active)
same,Potency,[4],7.42 µM (active) and 335 nM (active)
O[C@@H](CNC[C@H](O)[C@H]1CCc2cc(F)ccc2O1)[C@@H]1CCc2cc(F)ccc2O1,Potency,[1],0.0389 µM (active)
same,Potency,[3],11.9 µM (active)
same,Potency,[4],11.9 µM (active)
Cc1oc(=O)oc1CN1CCN(c2cc3c(cc2F)c(=O)c(C(=O)O)c2n3C(C)S2)CC1 (stereo not drawn),Potency,[1],inactive
same,Potency,[2],inactive
same,Potency,[3],inactive
same,Potency,[4],inactive
same,Potency,[5],inactive
CCOCC(O)COc1ccc(NC(=O)CC[S+](C)C)cc1 (stereo not drawn),Potency,[1],inactive
same,Potency,[2],inactive
same,Potency,[3],inactive
same,Potency,[4],inactive
COC(c1ccccc1)(c1ccccc1)[C@H](Oc1nc(C)cc(C)n1)C(=O)O,Potency,[1],inactive
same,Potency,[2],inactive
same,Potency,[3],inactive
same,Potency,[4],inactive
CC(C)(Sc1cc(C(C)(C)C)c(O)c(C(C)(C)C)c1)Sc1cc(C(C)(C)C)c(O)c(C(C)(C)C)c1,Potency,[1],inactive
same,Potency,[2],inactive
same,Potency,[3],inactive
same,Potency,[4],inactive and 8.33 µM (active)
same,Potency,[5],inactive
Nc1ccc(S(=O)(=O)Nc2ccccn2)cc1,Potency,[1],inactive
same,Potency,[3],inactive
same,Potency,[4],inactive
CN(C)CCc1c[nH]c2ccc(CS(=O)(=O)N3CCCC3)cc12,Potency,[1],inactive
same,Potency,[3],inactive
same,Potency,[4],inactive
COc1cccc(N(C)C(=S)Oc2ccc3c(c2)CCCC3)n1,Potency,[1],inactive
same,Potency,[2],inactive
same,Potency,[3],inactive
same,Potency,[4],inactive
CCN(CC)CC#CCOC(=O)C(O)(c1ccccc1)C1CCCCC1 (stereo not drawn),Potency,[1],3.01 µM (active)
same,Potency,[6],inactive
COc1cc2ncnc(Nc3cccc(Cl)c3)c2cc1OC,Potency,[6],inactive
same,Potency,[7],12.6 µM (active)
same,activity,[8],-45.8%
same,Potency,[9],30.4 µM (active)
same,activity,[10],-29.1%
same,activity,[11],-45.8%
CNS(=O)(=O)CCc1ccc2[nH]cc(C3CCN(C)CC3)c2c1,Potency,[6],inactive
same,activity,[8],-4.91%
same,"activity change, negative = inhibition",[9],2.91%
same,activity,[10],-12.2%
same,activity,[11],-2.32%
COc1ccccc1OCC(O)COC(N)=O (stereo not drawn),outcome,[12],inactive
O=C(O)c1cccnc1,outcome,[13],inactive
same,outcome,[14],inactive
same,outcome,[15],inactive
Nc1nc(N)c2nc(CNc3ccc(C(=O)NC(CCC(=O)O)C(=O)O)cc3)cnc2n1 (stereo not drawn),Potency,[6],3.55 µM (active)
O=C(O)C1CCCN(CCC=C(c2ccccc2)c2ccccc2)C1 (stereo not drawn),Potency,[6],inactive
same,Potency,[3],inactive
same,Potency,[4],inactive
Clc1ccccc1CN1CCc2sccc2C1,Potency,[5],inactive
N[C@@H](Cc1ccc(O)c(O)c1)C(=O)O,Potency,[6],inactive
same,Potency,[3],inactive
same,Potency,[4],inactive
CS(=O)(=O)c1ccc([C@@H](O)[C@@H](CO)NC(=O)C(Cl)Cl)cc1,Potency,[3],inactive
CC(C)NCC(O)c1ccc(NS(C)(=O)=O)cc1 (stereo not drawn),Potency,[6],inactive
same,Potency,[3],inactive
same,Potency,[4],inactive
